In PubChem BioAssay AID1918 (Vanderbilt High Throughput Screening Facility, 2009) one finds B-score data, which are given here for 93 molecules.

Each structure is given as a SMILES string. Screen size: about 130,000 compounds; about 2,500 (1.9%) were called active. Shown is part of a subset that was picked to be rich in actives. Values without a mark were called inactive.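 The calls were made as follows: active = signal ratio slope over the read window, or its plate-corrected B-score, at least 3 SD from the plate mean, either direction; inactive = the rest.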

The assay deals with ATP-sensitive inward rectifier potassium channel 1 (Homo sapiens) (UniProt P48048). As to the kind of experiment: ROMK potassium channel modulators, primary screen, cell-based, thallium flux, MLSMR library (AID 1918).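 Also: B-score of the F/F0 ratio slope over 7 to 12 s after thallium.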 As to conditions: Tet-inducible ROMK, thallium flux fluorescence; at 10 µM; actives lie on both sides.
Sequence of ATP-sensitive inward rectifier potassium channel 1 (Homo sapiens) (P48048 whole entry, looked up): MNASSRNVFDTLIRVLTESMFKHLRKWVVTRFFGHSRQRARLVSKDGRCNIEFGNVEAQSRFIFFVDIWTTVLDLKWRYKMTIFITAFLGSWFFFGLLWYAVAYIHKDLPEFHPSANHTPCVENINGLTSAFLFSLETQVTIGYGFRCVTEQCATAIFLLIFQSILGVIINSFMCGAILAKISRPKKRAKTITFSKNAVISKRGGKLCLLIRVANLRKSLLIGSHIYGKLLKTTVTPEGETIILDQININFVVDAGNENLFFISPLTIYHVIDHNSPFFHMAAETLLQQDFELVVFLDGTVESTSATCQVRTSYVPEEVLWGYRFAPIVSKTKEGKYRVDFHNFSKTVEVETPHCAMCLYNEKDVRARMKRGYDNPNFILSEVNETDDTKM
On to `CC1CCN(C(=S)c2cccc(O)c2)CC1`, for which the B-score is 0.17.
As for `O=C(NC1CCCC1)C(c1ccccn1)N(C(=O)c1csnn1)C1CCCC1` (stereo not drawn), the figure is 0.761.
The result for `COc1ccccc1-n1c(C)nc2cc(C(=O)NCc3ccc4c(c3)OCO4)ccc21` reads 2.52 (active); that for `O=C(c1ccncc1)N1CCN(c2ccc3ccccc3n2)CC1`, -0.138; that for `O=C(NNC(=O)C1C2CCC(C2)C1C(=O)O)c1ccc(Cl)cc1` (stereo not drawn), -0.0201.
As for `Cc1cccc(C(=O)Nc2ccccc2C(=O)NCc2cccnc2)c1`, the figure is -0.294; as for `CC(C)N1CCC(=NNc2ccc([N+](=O)[O-])cc2S(=O)(=O)N2CCOCC2)CC1`, -0.739.
Consider `CCc1ccc(C(=O)OCC(=O)Nc2cccc(S(=O)(=O)NC3=NCCCCC3)c2)cc1`, for which the B-score was -1.41.
As for `COC(=O)COc1cccc2c(=O)n(CC(=O)NCc3ccccc3)ccc12`, the figure is 2.99 (active); as for `Fc1ccccc1Cn1cnc(NC(=S)NCCc2ccccc2)n1`, 0.722.
The result for `O=[N+]([O-])c1ccc(N=Cc2c(O)ccc3ccccc23)cc1` reads -4.23 (active); that for `COc1ccc(/C=N/S(=O)(=O)c2ccccc2)cc1OC`, -0.975.
In the case of `Cc1cccc(NC(=O)CSc2nnc(CCNC(=O)OC(C)(C)C)o2)c1C`, the B-score was 0.146.
`S=C(NCc1ccc2c(c1)OCO2)NCc1ccco1`: the B-score is -0.541.
As for `CCOc1cc(C(=O)N2CCc3cc(OC)c(OC)cc3C2)ccc1OC(F)F`, the figure is 4.09 (active); as for `Cc1cccc(NC(=S)Nc2ccc(Cl)c(Cl)c2)c1`, 0.116.
With `O=c1[nH]c(N2CCN(Cc3ccc4c(c3)OCO4)CC2)nc2c1CCCC2`, the B-score was -1.42.
The result for `Cc1ccc(CNC(=O)CC2Sc3ccccc3NC2=O)cc1` (stereo not drawn) reads 1.17 (active); that for `CSc1cc(C)[nH]c(=O)n1`, 0.14; that for `CCOc1ccc(N2CC(C(=O)NCCN3C(=O)S/C(=C\c4cccnc4)C3=O)CC2=O)cc1` (stereo not drawn), 0.439.
The result for `CCCC(=O)NC(=S)Nc1ccc(CN2CCOCC2)cc1` reads 0.069; that for `O=C(CN1C(=O)NC2(CCCC2)C1=O)NCC1CCCO1` (stereo not drawn), 0.00667; that for `CCN(CC)S(=O)(=O)c1ccc(Cl)c(NC(=O)c2ccncc2)c1`, -0.305.
Turning to `Cc1[nH]c2ccccc2c1/C=C(/C#N)C(=O)NC(C)C`, the B-score was 0.27.
As for `S=c1[nH]nc(-c2ccccc2)n1/N=C/c1c[nH]c2ccccc12`, the figure is 1.36; as for `CCC1CCCCN1S(=O)(=O)Cc1ccccc1Cl` (stereo not drawn), -1.11; as for `O=C(/C=C/c1ccc(Cl)c([N+](=O)[O-])c1)c1cccnc1`, -6.38 (active).
Consider `COc1ccc(-c2nc(CN3CCN(c4ncccn4)CC3)c(C)o2)cc1C`, for which the B-score was -0.768.
The result for `CCn1cc(C(=O)Nc2cc(C)ccc2C)c(=O)c2ccc(C)nc21` reads 0.0033; that for `COC(=O)C[n+]1cccc2ccccc21`, -4.33 (active); that for `Nc1nnn(CC(=O)N/N=C/c2ccc(O)cc2)n1`, 0.102.
As for `C/C(=N/NC(=O)CSc1ccccn1)c1ccc([N+](=O)[O-])cc1`, the figure is -0.494.
As for `COC(=O)C1=C(C)NC2=C(C(=O)c3ccccc32)C1c1ccc(-c2ccc(C(=O)O)cc2)o1` (stereo not drawn), the figure is 3.35 (active).
On to `N#C/C(=C\C1=C(N2CCOCC2)C(=C\c2ccccc2)/CC1)C(=O)Nc1ccccc1F`, for which the B-score was -3.73 (active).
The result for `CC(NC(=O)c1ccc(N2CCNCC2)c([N+](=O)[O-])c1)C12CC3CC(CC(C3)C1)C2` (stereo not drawn) reads -1.39; that for `COc1cccc(-n2c(=S)[nH]c3c(oc4ccccc43)c2=O)c1`, -0.508; that for `C/C(=N\N1CCN(Cc2ccc(C)cc2)CC1)c1ccco1`, -0.228.
On to `Cc1ccc(-c2csc(NNC(=O)c3ccccc3)n2)cc1`, for which the B-score was -0.0341.
Turning to `O=c1cnnc(Nc2ccccc2F)[nH]1`, the B-score is 0.476.
The result for `CN(c1ccccc1)c1ccc(/C=c2\s/c(=C(/C#N)C(=O)C(C)(C)C)n(Cc3ccco3)c2=O)cc1` reads -5.56 (active); that for `O=C(N/C(=C\c1ccc(F)cc1)C(=O)N1CCCCCC1)c1ccccc1`, 0.658; that for `Cc1ccc(S(=O)(=O)NCC(=O)N2CCN(c3ccccn3)CC2)cc1`, 0.248.
Regarding `CSc1cccc(NC(=S)N(Cc2ccccc2)Cc2ccccn2)c1`, the B-score was -1.37 (active).
As for `CC(=O)Nc1ccc(S(=O)(=O)N(C)c2ccc(OCC(=O)OCC(=O)N3CCCCC3)cc2)cc1`, the figure is 0.712.
As for `O=C(Nc1cccc([N+](=O)[O-])c1)Nc1ccc(Cl)cn1`, the figure is 0.868.
As for `O=C(NCc1ccc(Cl)cc1)NCc1ccc(Cl)cc1`, the figure is -0.951.
As to `COc1cccc(NC(=S)N(Cc2ccc(C)cc2)Cc2ccccn2)c1`, the B-score is 0.0921.
As for `CC1CCCN(S(=O)(=O)c2ccc(N(C(=O)c3cnccn3)C(C(=O)NC3CCCCC3)c3cccs3)cc2)C1` (stereo not drawn), the figure is -3.38 (active); as for `COc1cc(NC(=O)COc2ccccc2Cl)ccc1NC(=O)C(C)C`, -0.0152; as for `COc1ccc(C)cc1NC(=O)c1[nH]c(C)c(C(C)=O)c1C`, -0.381.
The result for `CCOC(=O)C1(CC2CCCCO2)CCN(Cc2nc(-c3cccs3)oc2C)CC1` (stereo not drawn) reads -0.7; that for `Cc1cc(=O)[nH]c2nnnn12`, -0.253.
As for `S=c1[nH]nc(-c2cccnc2)n1/N=C/C(Cl)=C\c1ccccc1`, the figure is -3.13 (active).
For the molecule `Cc1ccc2c(=O)oc(N(C)C)nc2c1`, the B-score is 2.36 (active).
As for `O=C(Cc1ccccc1Cl)N1CCN(c2ccccn2)CC1`, the B-score is -4.7 (active).
Consider `COc1ccc(CC(=O)N[C@@H](CCSC)c2nc3ccccc3[nH]2)cc1`, for which the B-score was -1.58.
The result for `Cn1nc(C(F)(F)F)c2cc(C(=O)N3CCOCC3)sc21` reads 1.3; that for `CC(=O)Nc1nc2ccccc2n1Cc1ccc(C)cc1`, -0.122.
As for `CC1=NN(Cc2ccccc2)C(=O)/C1=C/c1ccc(N(C)C)cc1`, the figure is -0.804; as for `O=C(CN1C(=O)NC(Cc2ccccc2)(Cc2ccccc2)C1=O)NCC1CCCCC1`, -4.09 (active); as for `COc1ccc(CC(NC(C)=O)C(=O)NC2CCN(C(=O)c3ccc(OC)c(OC)c3)CC2)cc1OC` (stereo not drawn), -0.592.
As for `COc1ccc(-c2[nH]ncc2CN(C)Cc2cccnc2)c(F)c1`, the figure is 0.572; as for `Cn1c(CNc2nc(-c3ccccc3)cs2)nnc1SCC(=O)c1ccccc1`, -4.43 (active).
As for `COc1cccc(CN2CCNC(=O)C2CC(=O)N(C)CCc2ccccn2)c1` (stereo not drawn), the B-score was 0.0523.
The result for `O=c1[nH]c(CSc2ccccc2)nc2c1oc1ccccc12` reads 0.176; that for `CC(C)(C)CC(C)(C)NCC(O)COCCOc1ccc(Br)cc1` (stereo not drawn), -3.09 (active); that for `O=C(NCc1nnc(SCC(=O)N2CCC(Cc3ccccc3)CC2)o1)c1ccco1`, -0.765.
The result for `Cc1cc(C)nc(Nc2cc([N+](=O)[O-])ccc2C)n1` reads -0.867; that for `CCCCc1nc(NCc2ccccc2)c(C#N)c2c1CCCC2`, 0.19.
As for `COC(=O)Cn1cc(C(=O)c2cccs2)c2ccccc21`, the figure is 0.201; as for `COc1cccc2c(N/N=C/c3ccco3)cc(C)nc12`, -0.776; as for `O=C(Nc1cccc(Cl)c1N1CCOCC1)c1ccc2c(c1)OCCO2`, -0.937.
Turning to `CCCCNC(=O)c1ccc(-n2c(=S)[nH]c3ccccc3c2=O)cc1`, the B-score was 0.371.
As for `O=c1c2c(nc3nc[nH]n13)CCC2`, the figure is 0.251; as for `CCC(=O)Nc1ccc(Nc2nc(Cl)nc(Nc3ccc(NC(=O)CC)cc3)n2)cc1`, 0.00778; as for `O=C(Nc1cccnc1)c1ccc(Cl)c([N+](=O)[O-])c1`, 0.478.
As for `Cc1ccccc1N1CCN(CCCOc2ccc3c(C)cc(=O)oc3c2)CC1`, the figure is -4.08 (active); as for `CCOC(=O)C1=C(CN2CCCCCC2)NC(=O)NC1c1cccc([N+](=O)[O-])c1` (stereo not drawn), -1.02; as for `Cc1ccc(CNC(=O)C2CC(=O)N(C3CCCCCCC3)C2)cc1` (stereo not drawn), -2.38 (active).
As to `CCCCc1nc(NCCN)c(C#N)c2c1CSC(C)(C)C2`, the B-score is -3.92 (active).
The result for `O=C1c2ccccc2C(=O)N1c1ccccc1S(=O)C(F)(F)F` (stereo not drawn) reads -0.708; that for `Cc1cc(C)c(C(N)=O)c(Cl)n1`, 0.133; that for `Cc1nn(CC(=O)Nc2ccc3c(c2)OCO3)c(C)c1[N+](=O)[O-]`, 0.634.
As for `Cc1cc(C(=O)N/N=C\C(Br)=C\c2ccccc2)c(C)o1`, the figure is -0.321; as for `CCOC(=O)C1CCCN(C(=O)COc2ccc(N(C)S(=O)(=O)c3ccc(C)cc3)cc2)C1` (stereo not drawn), 0.882.
`COc1ccccc1N1CCN(C(=O)c2ccc(Cl)c(S(=O)(=O)N3CCCC3)c2)CC1`: the B-score was -0.388.
As to `C/C(=N\NC(=O)CSc1nc2ccccc2c(=O)n1-c1ccccc1C)c1cccs1`, the B-score is 0.111.
The result for `CC(Sc1nnnn1C1CCCCC1)C(=O)O` (stereo not drawn) reads 0.253.
As to `CCOC(=O)CSc1ccccn1`, the B-score is -0.519.
As for `Cc1cc(C)c2[nH]c(=O)c(C(c3nnnn3Cc3ccc4c(c3)OCO4)N3CCCC3)cc2c1` (stereo not drawn), the figure is -1.8; as for `COc1ccc2c(c1)CCC/C2=N\OC(=O)c1ccccc1F`, -0.245; as for `Cc1cccc(C)c1OCC(O)CN1CCCCC1` (stereo not drawn), 0.161.
As for `O=C(Nc1ccccc1F)c1ccccc1-c1ccc(C(F)(F)F)cc1`, the figure is 0.0696.
